# Measured values: the supplement of paper PMC3334620
# In all, about 33,000 sequences were measured (“E-score (-0.5 to 0.5)”: median about -0.041, highest 2% from about 0.37 on). What follows is part of a selection rich in the highest values, with near analogues and random picks from the rest.
# Biological target: T1, Ecm22 (UniProt Q05958)
# T1 sequence: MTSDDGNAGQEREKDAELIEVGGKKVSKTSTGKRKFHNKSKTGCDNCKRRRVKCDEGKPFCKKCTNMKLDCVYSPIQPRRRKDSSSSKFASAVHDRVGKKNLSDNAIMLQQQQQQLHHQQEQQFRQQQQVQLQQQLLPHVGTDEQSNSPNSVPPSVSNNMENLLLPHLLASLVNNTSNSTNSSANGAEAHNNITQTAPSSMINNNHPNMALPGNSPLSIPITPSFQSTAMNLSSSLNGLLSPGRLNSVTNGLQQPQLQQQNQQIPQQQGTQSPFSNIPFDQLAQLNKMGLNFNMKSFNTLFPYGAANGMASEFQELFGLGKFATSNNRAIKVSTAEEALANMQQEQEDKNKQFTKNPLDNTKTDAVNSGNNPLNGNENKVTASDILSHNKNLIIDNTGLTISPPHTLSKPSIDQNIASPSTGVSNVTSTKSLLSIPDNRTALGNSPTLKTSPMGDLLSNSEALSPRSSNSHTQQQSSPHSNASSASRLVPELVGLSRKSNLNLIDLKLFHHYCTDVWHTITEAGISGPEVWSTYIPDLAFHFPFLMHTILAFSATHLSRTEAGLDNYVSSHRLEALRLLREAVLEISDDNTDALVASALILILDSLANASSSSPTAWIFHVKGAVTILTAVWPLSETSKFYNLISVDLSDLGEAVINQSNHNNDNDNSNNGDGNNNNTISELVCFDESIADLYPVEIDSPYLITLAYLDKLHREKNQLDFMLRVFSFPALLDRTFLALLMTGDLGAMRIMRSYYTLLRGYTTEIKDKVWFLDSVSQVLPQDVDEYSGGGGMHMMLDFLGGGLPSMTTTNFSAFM
# Test: PBM E-score (8-mer binding enrichment) (E-score (-0.5 to 0.5)); higher = stronger / more preferred TF binding
# Conditions: protein concentration: 200 nM; construct: GST-full length
# In short: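 Universal all-10-mer Agilent arrays, double-stranded by primer extension on fresh or once-stripped slides, were probed with about 100-200 nM GST-tagged yeast transcription factors made by PURExpress. Fluorescent anti-GST detected bound protein, and masliner normalised the scans. E-scores from the Universal PBM Analysis Suite were given to each ungapped eight-base word pooled with its reverse complement.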
row,Sequence,PBM E-score
1,ACACGGGA,0.0892
2,TACGAAAA,0.423
3,ACCCCGGT,0.00636
4,ACCGGGCG,0.0784
5,GCTTCCGA,0.0694
6,GGCGTATA,0.359
7,GTGGGTCA,-0.308
8,ATCGTAGG,0.144
9,CTGGATGC,-0.159
10,AACGTACC,0.297
11,GTTGCTCA,0.108
12,AATGTGCT,0.00418
13,ACGACAGC,0.319
14,CGCTACGA,0.456
15,ACGACCAC,0.35
16,AGGGTACC,-0.323
17,AGCAATAA,-0.127
18,AAAGATGT,-0.0546
19,GCCGTGCA,-0.305
20,CGTTAAAA,0.287
21,GCGTAGAA,-0.0103
22,GTATCGAC,0.165
23,ATGAGATG,-0.227
24,AGCCGTAC,0.369
25,GCATCGTA,0.426

row,Sequence,PBM E-score
1,CACTATCA,-0.0654
2,AAGTATCA,-0.115
3,CCATCGTA,0.428
4,AAGGGCCC,-0.0372
5,AGAACCCG,-0.0503
6,CCCGGGAA,-0.0348
7,GAGAGGGA,-0.212
8,TAGTGGCA,-0.179
9,AACGAATC,0.387
10,ATCTCGAG,-0.0735
11,ATTTATAC,0.401
12,AGAAGCCA,-0.0549
13,CTACCCAG,-0.0541
14,ACTTCGTA,0.434
15,GTAGCAAA,0.0111
16,ATGACGGC,-0.236
17,CCGTTTAA,0.441
18,TGGGTGAA,0.0282
19,GGAACAGA,-0.378
20,ACGTACAG,0.186
21,ACATCGTA,0.423
22,AGCCTTAC,-0.108
23,AAAATACA,-0.0245
24,CCGACCTA,0.0401
25,CCGAGGAC,0.207

row,Sequence,PBM E-score
1,ATTCATAC,0.161
2,AGCTGTAT,-0.124
3,ATTCGGAC,0.163
4,GTGAACAA,0.198
5,AAACCCGA,0.279
6,TAGAACCA,0.00176
7,TAGGGAGA,-0.252
8,ACGACGGC,0.37
9,ATCTGCGG,-0.00985
10,CACGAAGC,0.0604
11,ATTCGTTG,0.277
12,GCTCGTCC,-0.109
13,AAGCGTTA,0.00424
14,GATACGCA,0.231
15,CACGACCA,0.0103
16,AGACCAGC,-0.283
17,AGAGTCAG,-0.111
18,AGGTACGG,0.424
19,ACTCGTAC,0.484
20,AGCCTTAA,-0.0857
21,AACGATTG,0.384
22,CACCGGAC,0.112
23,CGGGTCGA,-0.00467
24,AGTATATC,0.122
25,CGGGTTAC,0.231

row,Sequence,PBM E-score
1,CACGGACG,-0.0335
2,ACCGTACT,0.285
3,GTTTCGAA,-0.00209
4,CTCGTTGC,0.445
5,AGGAGGCA,-0.294
6,AGGACCAA,-0.168
7,AGAGGGAC,-0.0884
8,CCTACGAG,0.339
9,AAAATCAC,-0.0192
10,AGTTTAGC,-0.19
11,CTAAGAAG,-0.0845
12,GAACGATC,0.432
13,AAGCTTCA,-0.0703
14,ACGAGTAC,0.421
15,AAAGTGTT,-0.0118
16,AATGCAGC,-0.147
17,TCGAACAA,0.109
18,AAACGAAC,0.454
19,ACGACGAC,0.364
20,AAGGAACG,0.458
21,AACCTTTC,-0.0282
22,GAGAACCA,-0.098
23,CCCCCTGC,-0.162
24,AGTACGGA,0.288
25,ACGACAGT,0.382

row,Sequence,PBM E-score
1,GCCTGAAA,-0.139
2,CACCGTAG,0.0943
3,CTGAACGA,0.456
4,ATGTACGG,0.365
5,CATACCCC,-0.0887
6,AAAGCTGT,-0.108
7,ATACGAAC,0.474
8,ACTCACCG,-0.0985
9,CGTCGTAG,0.406
10,AGAACGAC,0.425
11,ACCGATTG,0.115
12,CACGATTC,0.244
13,ATCGTAAA,0.436
14,GGTATGGA,-0.15
15,CCCTGGAC,-0.193
16,ACTATCCT,-0.133
17,ACTTTTAT,-0.217
18,GGACGATA,-0.213
19,GCACCGTA,0.371
20,AGGAGTAT,-0.109
21,CCATGAGA,-0.118
22,CATATACC,-0.0901
23,AATCTGTG,-0.0802
24,GAGTCGTA,0.43
25,AATCGTTG,0.165

row,Sequence,PBM E-score
1,CTCTAGAA,-0.201
2,CGTAGTAG,0.109
3,CAGGAACA,-0.0447
4,AGTTCCAG,-0.172
5,ATATCGTA,0.413
6,ATGGTTAG,-0.0935
7,TAGGACCA,-0.185
8,AGCGTCCC,-0.145
9,CCGACGCG,0.218
10,CGTAAACA,0.385
11,CTATCGTA,0.406
12,AACGTCGT,0.37
13,CATTCGCA,0.0842
14,AAATACGC,0.194
15,ACCAATGA,-0.061
16,CCTAACAC,0.0728
17,CCTAGAAG,-0.187
18,AGGCTTAA,-0.168
19,GCGACCGA,0.218
20,CACGTAAC,-0.149
21,CTAGCGGC,-0.29
22,GATACAAA,0.163
23,GTGAACTA,0.0738
24,AGGAGTTG,0.0179
25,AACTCTTC,0.0679

row,Sequence,PBM E-score
1,ACTGTACT,-0.12
2,AACCGAAT,0.284
3,AATTTCTC,0.0237
4,AACGAAGT,0.419
5,GACGGAGC,-0.0469
6,CCGTATGC,0.268
7,AACGCCGC,-0.00584
8,ATGCACCG,-0.0745
9,GACGTTAA,0.0928
10,ACGACTCG,0.39
11,AGCGGGTA,0.107
12,CGGCAACC,-0.082
13,ATATACAA,0.0401
14,ATGACTTG,-0.136
15,ACCTCTAG,-0.137
16,GCTCGTCA,0.0115
17,ACCGAGCG,0.292
18,CCTCGTTC,0.474
19,CCATACGC,0.218
20,ACGAGGGG,0.365
21,CGTTCCGC,0.458
22,AGCCGGAT,-0.0402
23,GGTATGAC,-0.125
